Our source for the outcome values is PubChem BioAssay AID2283125 (EPA ToxCast).

Each structure is given as a SMILES string. Inconclusive results are not listed. Activity calls are given as the source filed them. How the source made its calls: active means hit-call score of the fitted dose curve at least 0.9, where 1 is the maximum; inconclusive means response in the unintended direction; inactive means score below 0.9.

This assay addresses Tyrosine-protein kinase ABL1 (Homo sapiens) (UniProt P00519). The assay can be described thus: NVS_ENZ_hAbl: NovaScreen (NVS) Enzymatic Assay for human ABL proto-oncogene 1, non-receptor tyrosine kinase. As to the method:
NVS_ENZ_hAbl is a biochemical, single-readout assay that uses extracted gene-proteins in a cell-free assay. Measurements were taken 1 hour after chemical dosing in a 96-well plate.NVS_ENZ_hAbl is one of one assay component(s) measured or calculated from the NVS_ENZ_hAbl assay. It is designed to make measurements of enzyme activity, a form of enzyme reporter, as detected with fluorescence intensity signals by Fluorescence and electrophoretic mobility shift technology.Data from the assay component NVS_ENZ_hAbl was analyzed into 1 assay endpoint. This assay endpoint, NVS_ENZ_hAbl, was analyzed in the positive analysis fitting direction relative to DMSO as the negative control and baseline of activity. Using a type of enzyme reporter, loss-of-signal activity can be used to understand changes in the enzymatic activity as they relate to the gene ABL1. Furthermore, this assay endpoint can be referred to as a primary readout, because this assay has produced multiple assay endpoints where this one serves a enzymatic activity function. To generalize the intended target to other relatable targets, this assay endpoint is annotated to the kinase intended target family, where the subfamily is non-receptor tyrosine kinase.
Binding assays used specific radioligands (tritiated, iodinated) with non-radioactive competitive displacement ligands in agonist or antagonist protocols (as indicated) and various reference compounds and inhibitors to titrate specific binding to receptors and transporters. Most enzyme assays (CYPs, kinases, phosphatases, proteases, HDACs) used recombinant protein and specific substrates (fluorescence mostly, some colorimetric and radioactive) and inhibitors, followed by a biochemical separation of substrate and product. All assays for the biochemical HTS were initially run in duplicate at a single concentration (10 uM for CYP450 assays and 25 uM for all others). Assay-chemical combinations meeting a pre-defined threshold (e.g., 30% inhibition and other criteria defined below) were then run in singleton concentration-response format with maximum concentration of 20 uM for CYPs and 50 uM for all others. Each assay was run with positive and negative controls, and concurrent controls on every plate. The follow-up (secondary) screen tested active chemical-pairs in concentration series, as well as a few additional assays not tested in the primary screen, some selected negative inactives, and several cases re-run in the concentration series for confirmatory purposes.

Sequence of Tyrosine-protein kinase ABL1 (Homo sapiens) (P00519 whole entry, looked up): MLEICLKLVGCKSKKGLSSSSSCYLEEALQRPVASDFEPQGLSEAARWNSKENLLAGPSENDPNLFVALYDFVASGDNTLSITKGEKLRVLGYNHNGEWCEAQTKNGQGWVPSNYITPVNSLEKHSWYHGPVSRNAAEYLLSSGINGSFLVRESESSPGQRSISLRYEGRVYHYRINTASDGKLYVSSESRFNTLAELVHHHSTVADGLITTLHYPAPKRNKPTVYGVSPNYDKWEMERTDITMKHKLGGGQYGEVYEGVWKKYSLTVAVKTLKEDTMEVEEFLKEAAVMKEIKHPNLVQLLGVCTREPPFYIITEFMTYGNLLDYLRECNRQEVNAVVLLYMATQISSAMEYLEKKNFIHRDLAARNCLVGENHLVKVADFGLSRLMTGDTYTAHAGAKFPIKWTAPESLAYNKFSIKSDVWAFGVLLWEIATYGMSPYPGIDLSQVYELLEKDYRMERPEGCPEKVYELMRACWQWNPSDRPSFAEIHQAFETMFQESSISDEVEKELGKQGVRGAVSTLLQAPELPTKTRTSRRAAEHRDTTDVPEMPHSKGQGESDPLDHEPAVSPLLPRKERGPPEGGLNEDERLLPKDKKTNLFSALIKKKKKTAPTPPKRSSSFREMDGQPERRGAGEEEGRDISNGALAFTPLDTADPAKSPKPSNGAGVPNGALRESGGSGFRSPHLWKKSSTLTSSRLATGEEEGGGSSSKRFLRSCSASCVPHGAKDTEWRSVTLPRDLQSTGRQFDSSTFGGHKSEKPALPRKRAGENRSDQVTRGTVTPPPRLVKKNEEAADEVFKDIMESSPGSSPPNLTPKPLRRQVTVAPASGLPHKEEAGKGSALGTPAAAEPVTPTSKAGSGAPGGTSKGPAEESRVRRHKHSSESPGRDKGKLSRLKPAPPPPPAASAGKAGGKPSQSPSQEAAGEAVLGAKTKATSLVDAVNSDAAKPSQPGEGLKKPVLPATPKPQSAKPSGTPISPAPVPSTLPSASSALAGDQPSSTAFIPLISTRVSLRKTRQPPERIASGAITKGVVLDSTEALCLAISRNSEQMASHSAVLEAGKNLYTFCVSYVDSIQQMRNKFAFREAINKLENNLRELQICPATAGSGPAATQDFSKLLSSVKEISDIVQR

As for `CCNc1nc(Cl)nc(NCC)n1`, the compound was classed as inactive.

For `CCCC(=NOCC)C1=C(O)CC(CC(C)SCC)CC1=O` (stereo not drawn), the result was inactive.

On to `CCCCNC(=O)n1c(NC(=O)OC)nc2ccccc21`, for which the outcome was inactive.

`O=S(=O)(O)C(F)(F)C(F)(F)C(F)(F)C(F)(F)C(F)(F)C(F)(F)C(F)(F)C(F)(F)F`: the compound was called inactive.

Consider `N#Cc1c(Cl)c(Cl)c(Cl)c(C#N)c1Cl`, for which the call was inactive.

`O=C(O)C(F)(F)C(F)(F)C(F)(F)C(F)(F)C(F)(F)C(F)(F)C(F)(F)F`: the result was inactive.

On to `O=C(Nc1ccccc1)Nc1cnns1`, for which the compound was classed as inactive.

For the compound `O=C(Nc1ccccc1)Nc1ccnc(Cl)c1`, the result was inactive.
